Compound activity deposited in PubChem by National Center for Advancing Translational Sciences (NCATS).
In the library only some 11% were active in any assay of this set; here they are far more common.
HTT aggregate: inhibitors of mutant huntingtin aggregate formation in PC12 cells; 220,000 tested, 1.1% active; PC12 HttQ103-GFP aggregates, Acumen cytometry, 40 h; Potency, µM (top dose mostly 46.1 µM), for inactives: at the highest dose activity change, negative = inhibition, most hits filed as inhibitors; AID 1688; active means well fitted curve in the direction sought with a large enough effect; inconclusive means small, poorly fitted or top-dose-only effect, or another doubt; inactive means no such curve, though single readings can be large; an effect the other way counts as inactive or inconclusive; further: potency means the concentration at half of the fitted maximal effect; on the % scale 0 is the no-effect control and ±100 the full control effect; nearly all actives have a fitted effect of over 60% in size
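Inducible Q103 Huntingtin exon 1–GFP PC12 line, 1500 cells/well in phenol red free DMEM with 5% equine and 5% calf serum. Tebufenozide 100 nM induced expression; compounds titrated; aggregates quantified by cytometry.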
HTT ATP protect: cytoprotection in Huntington HTT-Q103 PC12 cell model; PC12 HTT-Q103 induced, cytoprotection, ATP luminescence, 40 h; Potency, µM (highest dose often 56.4 µM), inactives show cytoprotection (ATP increase), hits mostly activators; 230,000 tested, 0.14% active; AID 1471; active means well fitted curve in the direction sought with a large enough effect; inconclusive means small, poorly fitted or top-dose-only effect, or another doubt; inactive means no such curve, though single readings can be large; an effect the other way counts as inactive or inconclusive; further: potency means the concentration at half of the fitted maximal effect; % of control where 0% means no effect; nearly all actives have a fitted effect of over 45% in size
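Rat PC12, Q103 Htt exon1-GFP fusion, ecdysone promoter; tebufenozide inducer 100 nM final; compound titration; qHTS, 1500 cells/well; ATPlite luminescent read.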
HPGD inh: HPGD (human) dehydrogenase inhibition | 150,000 tested, 4.3% active | P15428 | purified HPGD, NADH fluorescence kinetic, PGE2 substrate | Potency, µM, without a hit: at the top dose activity change, negative = inhibition, hits mostly inhibitors; further: potency means the concentration at half of the fitted maximal effect; on the % scale 0 is the no-effect control and ±100 the full control effect
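20 nM HPGD preincubated 15 min at room temperature with compound in 50 mM Tris-HCl pH 8, 0.01% Tween 20. Started with 1 mM NAD+ and 30 uM prostaglandin E2; NADH fluorescence (360/450 nm) read 5 times over 30-s intervals, last minus first.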
ALDH1A1 block: blocks purified human ALDH1A1 activity; 220,000 tested, 7.3% active; Potency, µM (highest dose often 75.3 µM), inactives show top-dose activity, negative = inhibition, most hits filed as inhibitors; AID 1030; Purified ALDH1A1, NADH fluorescence, propionaldehyde substrate; P00352;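 further: potency means the concentration at half of the fitted maximal effect; plate controls were no enzyme wells and a reference inhibitor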
Target sequence (P00352 whole entry, looked up): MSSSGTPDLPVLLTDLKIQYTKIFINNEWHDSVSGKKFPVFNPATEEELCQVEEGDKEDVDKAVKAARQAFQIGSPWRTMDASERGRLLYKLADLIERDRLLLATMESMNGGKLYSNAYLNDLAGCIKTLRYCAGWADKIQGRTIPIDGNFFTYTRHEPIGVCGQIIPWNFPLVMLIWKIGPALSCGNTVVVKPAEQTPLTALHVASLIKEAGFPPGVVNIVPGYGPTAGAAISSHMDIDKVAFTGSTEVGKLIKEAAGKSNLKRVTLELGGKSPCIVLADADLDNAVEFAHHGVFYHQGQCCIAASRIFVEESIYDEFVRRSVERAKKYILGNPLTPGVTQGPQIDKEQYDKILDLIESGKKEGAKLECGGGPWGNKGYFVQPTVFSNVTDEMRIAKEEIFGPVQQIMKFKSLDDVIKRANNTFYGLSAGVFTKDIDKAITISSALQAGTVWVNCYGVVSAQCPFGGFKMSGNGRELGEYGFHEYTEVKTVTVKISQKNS
PNC assembly inh: perinucleolar compartment assembly inhibition; PC3M PTB-GFP, PNC prevalence imaging, 16 h; active compounds read low; activity change (PNC), negative = inhibition, % at 10 µM; 140,000 tested, 3.1% active; AID 2417;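 active means readout at or below -70, meaning at least 70% loss of cells showing the perinucleolar compartment, a nuclear body marking cancer cells; inconclusive means readout between -30 and a set limit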;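 further: plate controls were DMSO wells for no effect and camptothecin positive control wells for full effect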
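Read-out is percentage of cells bearing a perinucleolar compartment, from automated 20x imaging of fixed, Hoechst-stained PC3M PTB-GFP cells. Cells were seeded 4 h, then exposed 16 h to compound (23 nl of library stock) in duplicate plates.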
RGS12 GoLoco inh: blocks human Gai1 binding to RGS12 GoLoco peptide, red readout; Potency, µM (titrated, usually from 61.6 µM), for inactives: at the top dose activity, negative = inhibition, hits mostly inhibitors; Gai1:RGS12 GoLoco peptide FP, rhodamine, 10 min; 230,000 tested, 0.44% active; P63096; AID 880; active means well fitted inhibition curve with a large enough effect, not every such curve was filed as active; inactive means no such curve, though single readings can be large or run the other way; further: potency means the concentration at half of the fitted maximal effect; on the % scale 0 is the no-effect control and ±100 the full control effect; nearly all actives have a fitted effect of over 30% in size
An asterisk follows results filed as active; ? = inconclusive; / = not tested or not shown; [ ] = remark or other dose. Unless noted, the call rests on the fitted dose curve; in most records, active means well fitted inhibition curve with a large enough effect (not every such curve was filed as active); inconclusive means small, poorly fitted or top-dose-only effect, or another doubt; inactive means no such curve, though single readings can be large or run the other way.

SMILES	HTT aggregate	HTT ATP protect	HPGD inh	ALDH1A1 block	PNC assembly inh	RGS12 GoLoco inh
S=c1[nH]nc(Cc2ccc(Br)cc2)n1/N=C/c1ccc(Cl)cc1	10%	-13%	/	28µM*	/	-8%
N#Cc1cccc(NC(=O)N2CCC(c3nc4c(nnn4Cc4cccc(Cl)c4)c(=O)[nH]3)CC2)c1	1%	-11%	10µM*	-2%	16	8%
CCOc1ccc(NC(=S)Nc2ccc(OCC)cc2)cc1	0%	?	/	4%	/	8%
COc1ccc(C(C[N+](=O)[O-])c2c(-c3ccccc3)cc3ccccn23)cc1 (stereo not given)	-8%	13%	28µM*	?	4	-10%
O=C1C(Cl)=C(N2CCOCC2)C(=O)N1c1ccccc1Cl	24%	-7%	-8%	?	28	-3%
Cc1ccc(NC(=O)c2ccc(F)cc2F)cc1NS(C)(=O)=O	-10%[9.22 µM]	10%[10 µM]	/	/	/	0%
CN(C(=O)c1ccc2c(c1)C(=O)N(CCC1=CCCCC1)C2=O)C1CCCCC1	?	-53%	14µM*	0.79µM*	16	-33%
CCCCCCCC/C=C\CCCCCCCC(=O)N[C@@H](CO)Cc1ccc(O)cc1	/	13%	-8%	-4%	/	2%
CCCCCC(=O)Nc1ccc(N2CCN(C(=O)c3ccccc3)CC2)cc1	-29%	2%	-19%	-2%	-28	2%
Cc1nn(-c2cc(Cl)ccc2Cl)c(C)c1C(=O)O	11%	/	/	6%	/	-15%
COc1cc2c(cc1OC)CN(CC(=O)Nc1ccc3c(c1)OCO3)CC2	17%	-21%	-1%	0%	-24	-3%
COC(=O)c1cc(NC(=O)Cn2c(=O)cnc3ccccc32)cc(C(=O)OC)c1	16%	2%	-19%	0.35µM*	?	10%
Cc1ccc(S(=O)(=O)N[C@H]2COC(=O)CC=C[C@@H](C)[C@H]3C=C[C@H](O)[C@@H](COC(=O)CC=C[C@H]2C)O3)cc1	/	?	/	5%[13.5 µM]	/	/
CCOC(=O)c1c(/N=C/c2cc(OC)cc([N+](=O)[O-])c2O)sc(C)c1C	18%	-3%[10 µM]	-14%	32µM*	-7	7%
CCOC(=O)c1[nH]c2c(c1-c1ccc(OC)cc1)C(=O)CC(c1ccc(OC)c(OC)c1)C2 (stereo not given)	-10%	/	-14%	28µM*	40	11%
Cc1cc([N+](=O)[O-])nn1CC(=O)Nc1sc2c(c1C(N)=O)CCCC2	5%	27%[10 µM]	/	?	/	7%
O=C(NCc1ccco1)C1CCN(C(=O)c2cc3sccc3n2Cc2ccc(Cl)cc2)CC1	4%[9.22 µM]	-3%[10 µM]	-6%	13µM*	8	12%
O=C(C[C@@H]1C=Cc2ccccc2N1C(=O)c1ccccc1)c1ccccc1	/	13%[10 µM]	-17%	?	/	5%[14.2 µM]
Cc1ccc(/C=N/NC(=O)CSc2nc3ccccc3s2)o1	-4%	0%[10 µM]	14µM*	11µM*	-3	-5%
Cc1ccc(OCC(=O)N2CCCCC2)c(Br)c1	-11%	-1%	16µM*	-1%	45	4%
CCN(CC)S(=O)(=O)c1ccc(N2CCOCC2)c(NC(=O)c2cc(-c3ccccn3)nc3ccccc23)c1	6%	/	/	3.5µM*	/	117%
O=C(COC(=O)c1c2c(nc3ccccc13)CCCC2)Nc1ccc2c(c1)OCO2	7%[9.22 µM]	-29%	-21%	8.9µM*	?	103%
CC(=O)c1ccc(N(C(=O)CS(=O)CC(=O)Nc2ccc(F)cc2)C(C(=O)NC2CCCCC2)c2cccs2)cc1 (stereo not given)	-10%	/	-17%	-3%	31	3%
O=C(c1ccc(O)cc1)c1ccc(C(=O)c2ccc(O)cc2)cc1	?	24%[10 µM]	22µM*	3%	8	-1%
CCCn1c(NCc2cc(OC)ccc2OC)nc2ccccc21	20µM*	-15%[0.074 µM]	-9%	?	26	-3%
